GLA inh pH 4.5: alpha-galactosidase A (human) inhibition, pH 4.5; P06280; purified enzyme, 4-MU-alpha-Gal fluorescence, pH 4.5; activity change, negative = inhibition, % at 105 µM; 230,000 tested, under 10 active; AID 1467;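 note: 0% = full activity with enzyme and -100% = basal without enzyme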
Target sequence (P06280 whole entry, looked up): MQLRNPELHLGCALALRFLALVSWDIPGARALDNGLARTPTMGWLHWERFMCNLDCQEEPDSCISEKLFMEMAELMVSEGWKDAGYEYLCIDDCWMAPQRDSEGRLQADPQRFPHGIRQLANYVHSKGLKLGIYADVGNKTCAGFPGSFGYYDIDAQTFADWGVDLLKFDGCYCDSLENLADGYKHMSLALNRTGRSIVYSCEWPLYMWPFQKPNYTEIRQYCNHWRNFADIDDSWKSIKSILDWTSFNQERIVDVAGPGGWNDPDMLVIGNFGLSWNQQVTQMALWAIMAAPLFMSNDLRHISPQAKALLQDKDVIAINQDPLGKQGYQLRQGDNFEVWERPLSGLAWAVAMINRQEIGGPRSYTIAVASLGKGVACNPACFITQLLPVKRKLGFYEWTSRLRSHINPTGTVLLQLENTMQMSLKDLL
aGal spleen mod: alpha-galactosidase A (human) modulation. P06280. human spleen homogenate, 4MU-alpha-Gal fluorescence, 40 min. Potency, µM (top dose mostly 80 µM), inactives show at the top dose activity change, negative = inhibition, most hits filed as inhibitors. 240,000 tested, 0.008% active;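 note: potency is the fitted concentration of half-maximal effect; 0% = enzyme with vehicle and -100% = no enzyme basal signal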
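Inhibition or activation of alpha-galactosidase in human spleen homogenate is scored by 4-MU fluorescence after 40 min at 37C, pH 5.0, with 1 mM substrate. AC50s come from concentration-response fitted to the Hill equation.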
HTT ATP protect: cytoprotection in Huntington HTT-Q103 PC12 cell model; 230,000 tested, 0.14% active; Potency, µM (series often up to 56.4 µM), for inactives: cytoprotection (ATP increase), hits mostly activators; PC12 HTT-Q103 induced, cytoprotection, ATP luminescence, 40 h; note: potency is the fitted concentration of half-maximal effect; % of control where 0% means no effect; nearly all actives have a fitted effect of over 45% in size
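PC12 cells stably carrying ecdysone-inducible Htt exon 1 (Q103)–GFP were induced with 100 nM tebufenozide (final) alongside library compounds in a dose series. Cytoprotection was scored as retained ATP by ATPlite luminescence.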
HTT aggregate: inhibitors of mutant huntingtin aggregate formation in PC12 cells | PC12 HttQ103-GFP aggregates, Acumen cytometry, 40 h | Potency, µM (highest dose often 46.1 µM), for inactives: top-dose activity change, negative = inhibition, most hits filed as inhibitors | AID 1688 | 220,000 tested, 1.1% active; note: potency is the fitted concentration of half-maximal effect; % is set by controls: 0 for no effect and ±100 for the full control effect; nearly all actives have a fitted effect of over 60% in size
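PC12 cells stably carrying ecdysone-inducible HTT exon 1 Q103–GFP were induced with tebufenozide (100 nM final) and treated with library compounds in titration. GFP aggregates in lysates were counted by laser scanning cytometry.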
Numbers without * were called inactive; ? = inconclusive; . = no result given; [ ] = dose if it differs, or a comment. This is a sample that favours compounds with a hit; in the whole collection about 1.2% have one here. Calls come from the whole dose curve; as a rule, active = well fitted curve in the direction sought with a large enough effect; inconclusive = small, poorly fitted or top-dose-only effect, or another doubt; inactive = no such curve, though single readings can be large; an effect the other way counts as inactive or inconclusive.

SMILES	GLA inh pH 4.5	aGal spleen mod	HTT ATP protect	HTT aggregate
CC1CCC2C(=O)N3C(CCC(C)C3c3ccc(-c4ccco4)cc3)C(=O)N2C1c1ccc(-c2ccco2)cc1 (configuration not stated)	.	-16%[17.5 µM]	-24%[10 µM]	.
CC(=O)N(Cc1ccc(F)cc1)C1=C(NCCc2ccccc2)C(=O)c2ccccc2C1=O	-16	4%	-157%	7.1µM*
CCN1C(C)=C(C(=O)OC(C)C)C(c2ccccc2Cl)C(C(=O)O)=C1C(=O)O (configuration not stated)	.	-17%	.	.
O=S(=O)(NC1=NCCCCC1)c1ccc2sc(NS(=O)(=O)c3ccc4ccccc4c3)nc2c1	2	6%	30%[10 µM]	11%[9.22 µM]
Cc1[nH]c2ccccc2c1SCCNC(=O)c1ccc(Br)o1	-9	8%	-20%[10 µM]	25µM*
CC[n+]1c(/C=C/Nc2ccccc2)sc2ccccc21	-8	1%	-48%	11µM*
COC(=O)CCCNC(=O)c1ccc2[nH]c(C)c(C)c2c1	-6	-8%	-11%	1.3µM*
CC(C)n1c2ccccc2c2cc([N+](=O)[O-])ccc21	-6	2%	11%[0.074 µM]	2%
Cc1cc(/C=N/n2cnnc2)c(C)n1-c1ccc(OCc2ccc(F)cc2)cc1	-14	10%	-30%[10 µM]	7.1µM*
COc1ccc(-c2nc3cnc(N4CCNCC4)nc3n(CCC#N)c2=O)cc1	.	20%	-80%	.
S=C(NC1CCCCC1)N1CCc2ccccc2C1	2	-1%	.	7.1µM*
O=C(c1nnsc1S(=O)c1ccc(Cl)cc1)N1CCOCC1 (configuration not stated)	-1	-2%	-153%	11µM*
CC(C)C[C@H](NC(=O)CNC(=O)[C@H](CCC(N)=O)NC(=O)[C@H](CC(C)C)NC(=O)[C@H](CC(C)C)NC(=O)[C@H](CCCNC(=N)N)NC(=O)[C@H](CCC(N)=O)NC(=O)[C@H](CC(C)C)NC(=O)[C@H](CCCNC(=N)N)NC(=O)[C@H](C)NC(=O)CNC(=O)[C@H](CCC(=O)O)NC(=O)[C@H](CCCNC(=N)N)NC(=O)[C@H](CC(C)C)NC(=O)[C@H](CCCNC(=N)N)NC(=O)[C@H](CO)NC(=O)[C@H](CC(C)C)NC(=O)[C@H](CCC(=O)O)NC(=O)[C@H](CO)NC(=O)[C@@H](NC(=O)[C@H](Cc1ccccc1)NC(=O)[C@@H](NC(=O)CNC(=O)[C@H](CC(=O)O)NC(=O)[C@H](CO)NC(=O)[C@@H](N)Cc1cnc[nH]1)[C@@H](C)O)[C@@H](C)O)C(=O)N[C@H](C(N)=O)C(C)C	.	-16%	.	.
Cc1ccc2c(C(=O)N3CCN(c4ccccc4)CC3)cc(-c3cccnc3)nc2c1C	-26	0%	1%[10 µM]	10µM*
COC(=O)[C@H](N)Cc1ccc(Cl)cc1	.	.	5%[1.9 µM]	.
COc1ccc(Cc2nnc(N/N=C/c3ccc(O)cc3)[nH]c2=O)cc1OC	6	-23%	-83%[10 µM]	1.1µM*
COC(C(=O)C(O)C(C)O)C1Cc2cc3cc(OC4CC(OC5CC(O)C(O)C(C)O5)C(O)C(C)O4)c(C)c(O)c3c(O)c2C(=O)C1OC1CC(OC2CC(OC3CC(C)(O)C(O)C(C)O3)C(O)C(C)O2)C(O)C(C)O1 (configuration not stated)	.	.	-47%	0.22µM*
Cc1ccc(-c2ccc(C(=O)Nc3cccc(F)c3)o2)c2ccccc12	13	-1%	.	22µM*
CC(C)c1noc2ncc(C(=O)c3cc(Cl)cc(Cl)c3O)cc12	-3	-2%	-17%	11µM*
O=C(O)c1cccc(Cl)c1Cl	.	-10%	5%	.
CCCCSc1nnc(-c2ccc(C)cc2)c2ccccc12	-3	1%	.	11µM*
COc1ccc(-n2c(-c3ccc(Br)cc3)c[n+]3c2CCCCC3)cc1	3	3%	13%[10 µM]	2.2µM*
O[C@@H]1CO[C@H]2C1OC[C@@H]2O (some centres not stated)	.	2%	.	.
O=C(Nc1nc(-c2ccccn2)cs1)c1ncc(Cl)c(Cl)c1Cl	1	4%	-37%	?
COc1ccc(OC)c(C2=Nn3c(nnc3-c3ccccc3C)SC2)c1	.	1%	.	.
SMILES	GLA inh pH 4.5	aGal spleen mod	HTT ATP protect	HTT aggregate
CCOC(=S)SCC(=O)Nc1nc(C)c(C)s1	9	2%	6%[10 µM]	-17%[9.22 µM]
CS(=O)(=O)Nc1ccccc1C(=O)Nc1cccc(Cl)c1	-10	0%	5%[10 µM]	11µM*
CCCC(=O)N1CCN(c2ccc(C(=O)c3ccc(OC)c(Br)c3)cc2F)CC1	-2	4%	-3%	-6%
CC(=O)Nc1cccc(/C(C)=N/NC(=O)c2ccc(Cl)cc2Cl)c1	12	1%	.	.
COc1cccc(NC(=S)NNC(=O)c2ccccc2OC(F)F)c1	-7	4%	18%	?
CC(=O)C1=C(C)NC(SCC(=O)c2ccccc2)=C(C#N)C1c1ccco1 (configuration not stated)	-1	-7%	-21%	2%
N#Cc1ccc(CN2CC[C@@]3(CCCN(S(=O)(=O)c4ccccc4)C3)C2)cc1	.	-7%	9%	.
O=c1cc(C(F)(F)F)[nH]c2c(C(F)(F)F)cccc12	1	11%	.	20µM*
Cc1ccc(S(=O)(=O)COCCN2CCN(S(=O)(=O)c3ccc(C)cc3)CCC2=O)cc1	-10	-18%	-30%	.
CC(C(=O)N1CCN(C2c3ccccc3-c3ccccc32)CC1)N1C(=O)c2ccccc2C1=O (configuration not stated)	-7	1%	6%[10 µM]	5%
Cc1ccc(OCC(=O)NNC(=S)NC(=O)C(C)(C)C)c(Br)c1	1	2%	.	11µM*
CC(C)(C)c1nc(NC(=O)Nc2ccccc2)sc1Br	-3	4%	-129%	11µM*
C=CC[n+]1ccc(/C=C2\C=Cc3cc(C)ccc3N2CC)c2ccccc21	0	-4%	-189%	2.2µM*
Cc1ccc(-c2cc(C(=O)NCCCN3CCOCC3)no2)cc1	-2	0%	-32%	3.2µM*
COC(=O)c1cc(OC)c(OC)cc1NC(=O)Nc1ccc(OC)cc1OC	.	?	-8%	14%
COc1cc([N+](=O)[O-])cc(/C=N/NC(=O)C(C)Nc2ccccc2C)c1O (configuration not stated)	-9	7%	-7%[10 µM]	13µM*
CC#C[C@@]1(O)CC[C@@H]2[C@@H]3CCC4=CC(=O)CCC4=C3[C@@H](c3ccc(N(C)C)cc3)C[C@]21C	.	.	-20%[1.9 µM]	.
Cc1nc(NC(N)=S)sc1C(=O)Nc1ccccc1	-17	-1%	-64%[10 µM]	?
C=CCn1cccc(/C=C/C(=O)c2ccc(C(C)(C)C)cc2)c1=S	1	-7%	.	25µM*
CCC(=O)NC[C@H](Cc1ccc(OCCc2nc(-c3ccccc3)oc2C)cc1)N/C(C)=C\C(=O)c1ccc(C(F)(F)F)cc1	.	-2%	.	.
OCC1=CC[N+]2(Cc3ccccc3)CCC(O)[C@@H]12 (some centres not stated)	-2	-3%	?	.
COc1ccc([C@@H]2CC(=O)c3c(O)cc(O[C@@H]4O[C@H](CO)[C@@H](O)[C@H](O)[C@H]4O[C@@H]4O[C@@H](C)[C@H](O)[C@@H](O)[C@H]4O)cc3O2)cc1	.	15%	.	.
O=C(Nc1cccc(C(F)(F)F)c1)N1CCC(c2nc(-c3ccc(F)cc3)no2)CC1	-6	-8%	-16%[10 µM]	22µM*
CCNC(=S)Nc1scc(-c2ccccc2)c1C(=O)OCC	-25	-1%	.	14µM*
COC(=O)[C@H](Cc1ccccc1)NC(=O)O[C@@H]1C(=O)c2cc(OC)ccc2O[C@H]1c1cccc(OC)c1	-8	8%	-1%	.
Cc1ccc2nc(-c3cccnc3)cc(C(=O)N3CCN(c4ccc([N+](=O)[O-])cc4)CC3)c2c1	-8	-3%	-9%[10 µM]	-6%
